In the library only some 4.6% were active in any assay of this set; here they are far more common.
DAX1 inh-1 = inhibitors of DAX1 repression of SF-1 activated StAR promoter; HEK293T StAR-luciferase reporter, SF-1/DAX-1 repression relief; inhibition, % at 6.8 µM; actives 1.1% (n = 370,000);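 active means inhibition above the mean over all tested compounds plus 3 SD, cut at about 3.6% in these data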;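 further: 0% = DAX-1 cells with DMSO and 100% = cells lacking DAX-1 with DMSO; higher inhibition means more luminescence from relief of DAX-1 repression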
ssDAF12 agonist = activators of S. stercoralis DAF-12 nuclear receptor; HEK293 ssDAF-12/GRIP1 lit1-tk-luc reporter, luminescence; % of 3 µM dafachronic acid response; activation, % at 6.8 µM; actives 1% (n = 370,000); AID 652126;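 active means activation above the mean over all tested compounds plus 3 SD, cut at about 0.9% in these data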;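 further: 0% = DMSO-only wells and 100% = 3 µM delta7-dafachronic acid wells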
Wee1 stabilizer = human Wee1 degradation inhibition, primary screen; HeLa Luc-Wee1K328M stability, luciferase luminescence; 100% = proteasome inhibitor MG132 effect; actives 1.2% (n = 220,000); P30291; reporter increase, % at 5 µM; AID 1321;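 active means activation above the mean of all tested compounds plus 3 SD, set per screening run, cut at about 8.8% in these data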;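 further: cells exposed to compound for 20 h before luminescence read; 0% = DMSO alone and 100% = MG132 at 30 µM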
DAX1 inh-2 = inhibits human nuclear receptor DAX1; HEK293 Gal4-DAX1 luciferase reporter, luminescence; P51843; inhibition, % at 6.75 µM; actives 0.99% (n = 340,000);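 active means inhibition above the mean over all tested compounds plus 3 SD, cut at about 4.2% in these data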;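 further: 0% = DAX1-transfected cells with DMSO and 100% = empty-vector control cells with DMSO; inhibition shows as a rise in luminescence from relieved DAX1 repression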
Target sequence (P51843 207-470 limits assumed): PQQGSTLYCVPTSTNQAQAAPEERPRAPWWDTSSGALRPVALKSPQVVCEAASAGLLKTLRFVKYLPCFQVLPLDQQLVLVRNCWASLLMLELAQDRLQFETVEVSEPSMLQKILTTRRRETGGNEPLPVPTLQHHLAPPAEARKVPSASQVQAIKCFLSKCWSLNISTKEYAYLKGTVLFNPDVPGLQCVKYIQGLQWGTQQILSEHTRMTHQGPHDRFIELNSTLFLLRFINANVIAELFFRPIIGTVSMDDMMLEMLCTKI
hgDAF-12 ag = hgDAF-12 agonism, primary luciferase screen; HEK293 GAL4-hgDAF12 UAS-luciferase reporter, agonist luminescence; normalized to butyrate control; actives 1.8% (n = 370,000); activation, % at 6.8 µM; AID 687014;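 active means activation above a cutoff set at the mean of all screened compounds plus 3 SD, cut at about 10% in these data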;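 further: 0% = DMSO wells and 100% = sodium butyrate wells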
hcDAF-12 act = activates DAF-12 receptor from parasite H. contortus. HEK293 hcDAF-12 lit1-tk-luc reporter, luminescence; 0% DMSO, 100% Δ7-dafachronic acid. actives 1.4% (n = 370,000). AID 652067. activation, % at 6.8 µM;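 active means activation above the mean of all tested compounds plus 3 SD, cut at about 5.5% in these data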;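 further: 100% = response to 3 µM Δ7-dafachronic acid high control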
* = called active by the depositor; · = not tested or not shown.

SMILES | DAX1 inh-1 | ssDAF12 agonist | Wee1 stabilizer | DAX1 inh-2 | hgDAF-12 ag | hcDAF-12 act
Cc1cccc(NC(=O)CCc2ccc(N3C(N)=NC(N)=NC3(C)C)cc2)c1 | -1.1 | -0.8 | · | 0.1 | -1.5 | 0.8
COc1ccc(NC(=O)C2CC(=O)N(Cc3ccco3)C2)cc1Cl (centres undefined) | 0.9 | -1.2 | · | 0.4 | -0.5 | -0.9
N#Cc1ccc(C(=O)NC2=NCCS2)cc1 | 1.0 | -0.5 | · | 3.7 | 3.8 | 2.1
C/C(=N\Nc1ccc(C(=O)O)cc1)c1ccc2c(c1)Nc1ccccc1S2 | -0.1 | -2.0 | -2.4 | 6.1* | -0.1 | -0.4
O=C(COc1ccc(S(=O)(=O)N2CCCC2)cc1)NCc1ccco1 | · | · | 2.2 | 1.9 | · | ·
CN(C)c1ccc(/C=N/NC(=O)CN2CCCCC2)cc1Br | 0.8 | 1.3* | · | 1.4 | -1.1 | -1.6
COC(=O)c1ccccc1NC(=O)c1c(O)c2c([nH]c1=O)CCCC2 | -0.1 | -1.0 | -2.4 | -0.2 | 1.8 | -1.9
COc1ccc2nc(NC(=O)CSc3nnc(C)n3N)sc2c1 | 3.8* | 0.4 | 0.6 | 0.5 | 9.7 | 3.7
C=CCN(CC=C)C(=S)NC(=O)/C=C/c1ccc(OC)cc1 | -0.2 | 1.4* | 0.4 | -0.6 | 0.1 | 0.1
O=C(NCCc1ccc(Cl)cc1)c1n[nH]c2ccccc12 | 0.6 | -0.9 | -1.1 | 1.3 | 7.5 | -0.9
COc1cc(NC(=S)NCCc2ccccc2)c(OC)cc1NC(=O)C(C)C | -0.7 | 1.9* | 4.6 | -0.1 | -1.0 | -1.7
COc1ccc(COc2cc(-c3cccc(OC)c3)nc3ccc(N)cc23)cc1 | -0.4 | -1.1 | 9.5* | -2.5 | -7.3 | -1.6
Cc1ccccc1CSc1nnc(C)n1N | 0.4 | -1.1 | 0.9 | -0.6 | 0.0 | -1.3
CC(=O)c1cc2ccc(O)cc2oc1=O | 0.1 | -1.7 | 4.5 | 2.2 | 0.4 | -0.8
CCOC(=O)CN/C=C(\C#N)c1ccccc1 | -0.2 | -1.3 | -2.3 | 5.4* | -3.5 | -0.8
Cc1cc(C)c2c(N)c(C(=O)Nc3ccccc3Br)sc2n1 | 0.3 | -1.0 | · | 0.1 | 1.9 | 1.1
COC(=O)c1ccc(N=Cc2c(-c3ccccc3)[nH][nH]c2=O)cc1 | 0.1 | 1.5* | -1.0 | -0.4 | -2.1 | 3.1
O=c1cc(CN2CCN(c3ccccn3)CC2)nc2sccn12 | -0.4 | -1.2 | -2.1 | 0.7 | -1.2 | 5.7*
Cc1cc(NC(=O)C(C)SCC(=O)OCC(=O)N(C)c2ccccc2)no1 (centres undefined) | 1.1 | -0.7 | · | 4.6* | 1.6 | -1.0
Cc1ccccc1CSc1nnc(-c2ccncc2)o1 | 1.1 | -1.4 | 3.9 | 0.4 | 3.9 | -0.3
Cc1cccc(NC(=O)CSc2nsc(SCC(=O)Nc3cccc(C)c3)c2C#N)c1 | -0.2 | -2.0 | 2.5 | -1.0 | 0.8 | -0.3
COc1ccccc1/C=C/C(=O)NC(=S)Nc1ccccn1 | 0.8 | 1.4* | · | 1.6 | 5.3 | 2.8
Nc1nc(=O)n(C2OC(CO)C(O)C2O)cc1F (centres undefined) | -3.9 | -1.7 | · | · | -5.6 | -2.3
Cc1ccccc1NS(=O)(=O)c1ccc(N2CCCC2=O)cc1 | -2.3 | -1.6 | 10.4* | -5.0 | 0.2 | -0.2
Cc1cccc(C(=O)N/N=C/c2ccc3c(c2)OCO3)n1 | -0.1 | -0.8 | -0.9 | 2.0 | -0.3 | 0.4
SMILES | DAX1 inh-1 | ssDAF12 agonist | Wee1 stabilizer | DAX1 inh-2 | hgDAF-12 ag | hcDAF-12 act
CCN(CC)c1ccc(NC(=O)c2cncc(Br)c2)cc1 | 1.8 | -0.8 | 3.3 | 0.8 | 12.6* | 1.1
c1ccc(-c2nc(-c3cccs3)[nH]c2-c2ccccc2)cc1 | -1.3 | -1.4 | 3.5 | 0.4 | -1.8 | -1.1
CCOc1cc(/C=N/NC(=O)C(=O)N/N=C/c2ccc(O)c(OCC)c2)ccc1O | 0.1 | -0.8 | · | 1.6 | -0.7 | -1.9
CNC(=S)NNC(=O)c1oc2nc(-c3ccccc3)cc(C)c2c1N | 0.8 | -0.1 | -2.4 | 1.8 | 1.0 | 6.1*
CCOc1c(Cl)cc(CNCc2ccccn2)cc1OC | 0.4 | -1.5 | 9.0* | 2.9 | 1.9 | -0.3
Cc1ccc(Cc2c(-c3cccc(Br)c3)nc3c(Cl)cc(C(F)(F)F)cn23)cc1 | 0.6 | 0.1 | · | · | 0.8 | 3.2
Cc1cc(NC(=O)c2cc(-c3ccc(C)s3)nc3ccccc23)no1 | -1.1 | 1.7* | 0.9 | 1.2 | 3.3 | 1.1
CCN(CC)CCCn1c2c(c(SCC(=O)Nc3cccc4ccccc34)nc1=O)CCC2 | 3.8* | 0.0 | · | -0.8 | -0.6 | 2.6
CC(C)C[C@H]1CNC(=O)C(=O)N1C[C@H]1CCCN1C[C@H](CC(C)C)N1C[C@H](Cc2ccccc2)N(CCc2ccccc2)C(=O)C1=O | 3.1 | -0.8 | · | · | 0.6 | 0.3
CC1CCc2c(sc(NC(=O)c3cccn3C)c2C(N)=O)C1 (centres undefined) | 2.5 | -0.6 | · | -1.1 | 7.1 | 3.9
O=C(NCCS(=O)(=O)NC1CCCCC1)c1ccc2c(c1)OCO2 | -0.6 | -1.0 | · | -0.4 | 0.3 | -0.3
COc1ccc(C)cc1NC(=O)C1COc2ccccc2O1 (centres undefined) | 4.2* | -0.9 | 1.9 | -0.7 | 2.2 | 3.1
O=C(O)c1ccc2c(c1)S(=O)(=O)N=C1CCCCCN12 | -0.5 | -0.7 | 0.1 | 5.1* | -1.9 | -1.8
CC/C(=N/NC(=O)c1ccccc1)c1ccc(OCCN2CCOCC2)cc1 | 1.8 | 1.6* | 6.1 | 1.3 | 10.0 | 1.6
Cc1ccc2nc(-c3ccc(NC(=O)CN4CCN(C(=O)c5ccco5)CC4)cc3)sc2c1 | 0.5 | -1.3 | 10.9* | -1.2 | 2.7 | -0.4
CC(C)(C)OC(=O)C[C@H]1C/C=C\C[C@@H](CC(=O)N(CCO)Cc2ccccc2)C(=O)NC[C@@H](c2ccccc2)OC1=O | 0.7 | -1.9 | · | -0.6 | 0.3 | -2.2
Cc1cccnc1NC(=O)Nc1ccc(Cl)cc1 | 1.0 | 0.3 | · | 4.3* | 7.1 | 2.8
C=Cn1ccnc1CC(O)c1ccc(OC)cc1 (centres undefined) | 0.5 | -1.3 | · | 5.8* | -2.0 | -0.5
COc1cc(/C=N/n2cnnc2)ccc1OCC(=O)N1CCOCC1 | -0.2 | -1.2 | 1.4 | 4.9* | -2.8 | 0.3
COc1ccc(C2c3[nH]c4ccccc4c3CCN2C(=O)Cc2nonc2C)c(F)c1 (centres undefined) | 0.5 | -0.2 | 1.1 | 0.0 | 8.6 | 5.7*
CC(=Nc1ccccc1)C1=C(O)C(Cc2ccc(O)cc2)NC1=O (centres undefined) | 0.0 | -0.6 | · | 0.9 | -0.9 | -0.8
Cc1cc(C(=O)COC(=O)C2=COCCO2)c(C)n1-c1ccccc1 | -2.8 | -2.4 | · | -4.9 | -12.8 | -4.5
O=C(CCNS(=O)(=O)c1ccc(F)cc1)N1CCN(c2ncccn2)CC1 | -0.9 | -0.6 | · | 0.3 | -0.8 | 1.5
Cc1ccc(-c2nnc(SCC(=O)Nc3ccc(-c4nc5ccc(C)cc5s4)cc3)n2Cc2ccco2)cc1 | -1.3 | -0.9 | · | · | 10.7* | -1.2

Screening data deposited in PubChem by The Scripps Research Institute Molecular Screening Center.
